# Compounds with a hit are over-represented: about 3.5% of the library has one in this group of screens.
# FBW7 activator: human FBW7 E3 ligase activation, primary screen; AlphaScreen FBW7–phospho-cyclin E peptide binding, activator screen; normalized activity (activation), % at 26.1 µM; 0.13% of 650,000 active; AID 1259310; in the data active = normalized activity above about 1.9%;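 also: purified mutant Fbw7 with reduced substrate affinity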
# TEAD-YAP block: TEAD-YAP interaction inhibition; HEK-TIYL cells, TEAD-Gal4/YAP UAS-luciferase luminescence; inhibition, % at 9.12 µM; 1.4% of 640,000 active; AID 1259422; in the data active = inhibition above about 32%
# GPR151 activ: human GPR151 activation | Q8TDV0 | PathHunter beta-arrestin GPR151 cells, luminescence | activation, % at 11.2 µM | 1% of 650,000 active; in the data active = activation above about 4.9%
# Target sequence (Q8TDV0 whole entry, looked up): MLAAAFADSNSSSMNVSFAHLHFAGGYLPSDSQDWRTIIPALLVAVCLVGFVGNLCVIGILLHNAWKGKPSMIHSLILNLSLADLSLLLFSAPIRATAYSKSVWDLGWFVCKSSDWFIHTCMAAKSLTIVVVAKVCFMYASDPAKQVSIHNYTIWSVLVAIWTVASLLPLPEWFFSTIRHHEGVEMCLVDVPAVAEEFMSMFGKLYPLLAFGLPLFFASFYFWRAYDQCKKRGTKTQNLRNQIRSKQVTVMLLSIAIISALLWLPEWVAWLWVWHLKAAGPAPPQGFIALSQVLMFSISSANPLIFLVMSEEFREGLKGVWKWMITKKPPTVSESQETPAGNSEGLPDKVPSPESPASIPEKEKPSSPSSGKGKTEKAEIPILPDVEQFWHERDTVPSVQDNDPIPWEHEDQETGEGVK
# MITF primary: blocks human microphthalmia-associated transcription factor; inhibition, % at 2.6 µM; 0.91% of 650,000 active; AlphaScreen MITF homodimerization, bead proximity signal; AID 1259374; in the data active = inhibition above about 50%
# A number is an active result; . = inactive; / = no result shown.
SMILES,FBW7 activator,TEAD-YAP block,GPR151 activ,MITF primary
Cc1cc(NCc2cccc(C(F)(F)F)c2)nc(Nc2ccc(C(F)(F)F)cc2)n1,.,.,.,.
COc1ccc(S(=O)(=O)Nc2ccccc2SC)cc1C,.,.,.,.
COc1ccc(-n2ncc3c(Nc4ccccc4SC)ncnc32)cc1,.,55,.,.
Cc1ccc(/C=C2\SC(=S)N(CCCC(=O)OCCN(C)C)C2=O)cc1,.,92.8,.,.
c1cn2c(-c3ccsc3)cnc2c(Nc2ccc3[nH]ccc3c2)n1,.,55.5,.,.
O=c1cnnc(SCc2cccc3ccccc23)[nH]1,.,.,.,.
COc1ccc(S(=O)(=O)Oc2ccccc2NC(C)=O)cc1C,.,45,.,.
CCC(=O)Nc1ccc(Cl)c(NC(=O)COc2ccccc2[N+](=O)[O-])c1,.,.,.,.
O=C(Cc1ccc(F)cc1)Nc1cc(Nc2ccccc2-c2nn[nH]n2)c(C(F)(F)F)cn1,.,.,.,.
O=[N+]([O-])c1ccc(NC(c2ccco2)c2ccc3cccnc3c2O)cc1 (configuration not stated),.,70,.,58
Cc1cccc(NC(=O)/C=C/c2ccccc2[N+](=O)[O-])c1,.,.,.,.
O=C(COC(=O)c1ccccc1C(F)(F)F)c1ccc([N+](=O)[O-])cc1,.,38,.,.
COc1ccc(/C=C2/N=C(c3ccc([N+](=O)[O-])cc3)OC2=O)cc1OC(C)=O,.,.,.,.
CCOc1ccc(NC(=O)c2cn(-c3ccc(F)cc3F)c(=O)c3ccccc23)cc1,.,.,.,.
Cc1cccn2c(=O)c3cc(C(=O)NCc4cccnc4)c(=N)n(Cc4ccco4)c3nc12,.,.,.,.
COc1ccc(-c2nnc(NC(=O)c3cccc(Cl)c3)s2)cc1,.,.,.,.
CN(Cc1ccn[nH]1)C(=O)CCc1nnc(-c2ccc(-c3ccccc3)cc2)o1,.,.,.,.
c1cc(-n2cnc3c(Nc4ccc5c(c4)OCO5)nc(NCCN4CCOCC4)nc32)cs1,.,44.5,.,.
C#CCOc1ccc(/C=C2/SC(=S)N(CCC(=O)O)C2=O)cc1,.,58.5,.,.
O=C(CCc1ccccc1)N1CCc2c(nc(N3CCCC3)[nH]c2=O)C1,.,.,.,.
O=C1c2ccccc2C(=O)c2c(NCCCN(CCO)CCO)cccc21,.,41,.,.
CCc1ccccc1NC(=O)CCS(=O)(=O)c1ccc2c(c1)OCC(=O)N2,.,.,.,.
CCOC(=O)/C(C#N)=N/Nc1ccccc1C#N,.,.,.,52
CN(C)c1ccc(/C=c2\sc3nc4ccccc4n3c2=O)cc1,.,74,.,.
COc1ccc(OC)c(C2C(C#N)=C(N)N(N(C)C)C3=C2C(=O)CC(c2ccccc2)C3)c1 (configuration not stated),.,57,.,.
SMILES,FBW7 activator,TEAD-YAP block,GPR151 activ,MITF primary
c1ccc2oc(-c3ccc(OC4CCNCC4)cc3)cc2c1,.,68.0,.,.
O=c1nc2s/c(=C\c3ccco3)c(=O)n2nc1Cc1ccc(F)cc1,.,.,.,70
Cc1ccc(OCCN2CCOCC2)c([N+](=O)[O-])c1,.,.,.,.
O=C(Oc1cccc2ccccc12)N1CCN2C(=O)[C@@H]3CSCN3C(=O)[C@H]2C1,.,34.8,.,.
CCCNc1cc(C)nc(-c2ccccc2)n1,.,.,.,.
CCOc1cc(C)c(C(C)C)cc1S(=O)(=O)N1CCN(C)CC1,.,.,.,.
CCOC(=O)CNC(=O)C(Cc1ccccc1)NC(=O)OCc1ccccc1 (configuration not stated),.,.,.,.
CC(=O)Nc1ccc(Nc2ccnc(-c3c(C)nn(C)c3C)n2)cc1,.,53.8,.,.
N#Cc1ccc(OCC(=O)N/N=C/c2cccc(F)c2)cc1,.,.,.,.
CCOC(=O)CCCN1C(=O)S/C(=C/c2ccc(OC)cc2)C1=S,.,47.2,.,.
CC(C)(CO)NCC(O)COCc1ccc(Cl)cc1 (configuration not stated),.,.,.,.
O=C1C2C3CCC(O3)C2C(=O)N1c1ccc2nc3ccccc3cc2c1 (configuration not stated),.,80.4,.,.
CC1CCCN(c2ncnc(N)c2[N+](=O)[O-])C1 (configuration not stated),.,62,.,.
COc1ccc(-c2nc(NCCc3ccc(O)cc3)c3ncn(-c4ccccc4)c3n2)cn1,.,47.4,.,.
O=C1NC(=O)N(Cc2ccco2)C(=O)/C1=C\c1ccc2c(c1)OCO2,.,.,.,72
COc1cc(C2C(C#N)=C(N)N(c3ccc(C)cc3)C3=C2C(=O)CCC3)cc(OC)c1OC (configuration not stated),.,61,.,.
CCCSc1nnc2c(n1)OC(c1cccc(OC)c1)Nc1ccccc1-2 (configuration not stated),.,.,.,.
N#CC1(C#N)[C@H](c2cccnc2)[C@@H](C(=O)c2ccccc2)N2c3ccc(Cl)cc3C=C[C@@H]21,.,.,.,.
CCC(=O)NNC(=O)CSc1nc2cc3c(cc2cc1CC)OCCO3,.,.,.,.
NC(=O)c1ccccc1Nc1cc(NC(=O)C2CCc3ccccc32)ncc1C(F)(F)F (configuration not stated),.,75,.,.
COc1cccc(C2=NN3C(C2)c2cccc(OC)c2OC3c2ccc(F)c(F)c2)c1 (configuration not stated),.,.,.,.
CCN(c1ccccc1)S(=O)(=O)c1ccc2c(c1)oc(=O)n2C,.,.,.,.
Cc1cc(NCCOc2ccccc2)nc(Nc2ccc(-n3ccnc3)cc2)n1,.,40.2,.,.
Cc1cccc2cc3c(nc12)OC(C)C(=O)N(Cc1cccnc1)C3 (configuration not stated),.,.,.,.
Cc1ccc(C(=O)N/N=C/c2ccc([N+](=O)[O-])o2)cc1,.,40,.,.
SMILES,FBW7 activator,TEAD-YAP block,GPR151 activ,MITF primary
COc1ccc(-c2cnc3ccc(NCCCO)nn23)cc1OC,.,36,.,.
COc1cccc(C=Nc2ccc3[nH]ncc3c2)c1O,6.3,.,.,.
COc1ccc(Cl)cc1C(=O)NCc1ccc2c(c1)cc(C)n2C,.,44,.,.
O=C(OCc1csc(Nc2ccccc2)n1)C1CC2C=CC1C2 (configuration not stated),.,38,.,.
Cc1cc(Nc2ccccc2)n(-c2ccc([N+](=O)[O-])cc2)n1,.,.,.,.
Cn1c(Nc2nc(NCc3ccccc3)c3ncn(C4CCCCC4)c3n2)nc2ccccc21,.,.,.,.
CC(=O)NC1=NN(C(C)=O)C(C)(c2cccs2)S1 (configuration not stated),.,60,.,.
CCN(CC)c1ccc2c(C)cc(=O)oc2c1,.,.,.,.
CCNc1nc(Oc2ccc(C(=O)OCC)cc2)nc(N(C)C)n1,.,.,.,.
c1cc(-c2cncc(N3CCOCC3)c2)nc(Nc2ccc(OCCN3CCOCC3)cc2)n1,.,78,.,.
Cc1c(C(=O)OC(C)C)[nH]c2c1C(=O)CC(c1ccccc1)C2 (configuration not stated),.,51,.,.
c1ccc2c(c1)COC1(CCN(CCOc3cccc4c3OCCO4)CC1)O2,.,.,.,.
